Data reported in publication PMC5540273 (PLoS ONE, 2017).

Tests used:
Settings in all cases: concentration: 1 μM,replicates: in singlicate; n = 1
[1] = test system: RPS6KA4(Kin.Dom.1-N-terminal)
[2] = test system: RPS6KA4(Kin.Dom.2-C-terminal)
[3] = test system: RPS6KA5(Kin.Dom.1-N-terminal)
[4] = test system: RPS6KA5(Kin.Dom.2-C-terminal)
[5] = test system: T1, RSK1(Kin.Dom.1-N-terminal)
T1 construct: gene RPS6KA1

[6] = test system: T2, RSK1(Kin.Dom.2-C-terminal)
T2 construct: gene RPS6KA1

[7] = test system: T3, RSK2(Kin.Dom.1-N-terminal)
T3 construct: gene RPS6KA3

[8] = test system: T4, RSK2(Kin.Dom.2-C-terminal)
T4 construct: gene RPS6KA3

[9] = test system: T5, RSK3(Kin.Dom.1-N-terminal)
T5 construct: gene RPS6KA2

[10] = test system: T6, RSK3(Kin.Dom.2-C-terminal)
T6 construct: gene RPS6KA2
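Further: KINOMEscan kinase panel screen.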

SMILES	%Inh [1] [%]	%Inh [2] [%]	%Inh [3] [%]	%Inh [4] [%]	%Inh [5] [%]	%Inh [6] [%]	%Inh [7] [%]	%Inh [8] [%]	%Inh [9] [%]	%Inh [10] [%]
Cc1ccc(C(=O)Nc2ccc(Oc3ccc4nc(NC(=O)C5CC5)cn4c3)c(F)c2)c(=O)n1-c1ccccc1	22	0	0	0	0	0	0	37	22	2
O=c1[nH]cc(-c2ccc(O)cc2)c2sc(-c3ccncc3)cc12 [GSK1033723]	0	0	4	21	10	0	0	23	0	3
Cn1ccc2ncnc(Oc3ccc(NC(=O)Nc4cc(C(C)(C)C)on4)c(Cl)c3)c21	0	13	0	6	0	17	16	1	0	8
CNC(=O)c1ccccc1Nc1nc(Nc2cccc(CS(C)(=O)=O)c2)ncc1C.O=CO [GSK1520489]	95.7	0	43	0	96.5	43	99.9	12	99	0
Cc1ccn2nc(-c3ccc(F)cc3)c(-c3ccncc3)c2c1.Cl [GW457859]	0	0	44	27	0	44	0	0	0	24
COc1cc2nccc(Nc3ccc(Oc4ccccc4)cc3)c2cc1OC.Cl [GI261656]	0	0	0	12	2	0	0	0	0	0
C[C@@H](Oc1cc(-n2cnc3cc(-c4cnn(C)c4)ccc32)sc1C(N)=O)c1ccccc1Cl [GSK580432]	82	0	5	6	45	0	60	2	77	0
O=C(NOCC1CC1)c1cc(Br)c(F)c(F)c1Nc1ccc(I)cc1Cl	0	0	0	9	0	38	9	0	1	33
C[C@@H](Oc1cc(-n2cnc3cc(-c4ccncc4)ccc32)sc1C(N)=O)c1ccccc1Cl [GSK479719]	46	0	9	0	11	7	42	4	30	21
Cc1cccc(-c2nc(Nc3ccncc3)c3sccc3n2)n1 [GW869641]	30	7	19	0	2	8	41	50	7	21
Cc1ccc(CC(=O)N2CCc3cc(-c4cn(C)c5ncnc(N)c45)ccc32)cc1 [GSK2634758]	16	0	3	0	9	4	0	4	7	0
CC(C)c1nc(-c2cccc(NS(=O)(=O)c3ccccc3)c2)c(-c2ccnc(Nc3ccc4c(c3)CN(C)CC4)n2)s1 [GSK1649598]	33	0	4	0	73	44	10	0	15	0
FC(F)(F)c1cc(Br)cc(Nc2nccc(-c3cnn4ncccc34)n2)c1 [GW810578]	0	0	0	0	0	0	17	0	3	9
Cl.c1ccc(Oc2ccc(Nc3ccnc4cc(-c5ccc(CN6CCNCC6)o5)ccc34)cc2)nc1 [GW567142]	0	0	0	14	2	16	0	0	0	9
CC(=O)Nc1ccc(-c2cc3ncnc(SCC(=O)O)c3s2)cc1	6	47	0	15	0	25	0	0	14	19
O=C1NCCc2[nH]c(-c3ccncc3)cc21	15	92.7	0	58	4	35	8	23	16	27
Cc1ccc2c(-c3ccnc(Nc4ccc(C(F)(F)F)cc4)n3)cnn2n1 [GW819776]	28	0	0	0	19	8	53	0	0	7
